Source: PubChem
hcDAF12 agonist – activators of H. contortus DAF-12 nuclear receptor. HEK293 hcDAF-12 lit1-tk-luc reporter, luminescence; 0% DMSO, 100% Δ7-dafachronic acid. activation, % at 6.8 µM. 370,000 tested, 1.4% active. AID 652067;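 active means activation above the mean of all tested compounds plus 3 SD, cut at about 5.5% in these data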;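 further: 100% = response to 3 µM Δ7-dafachronic acid high control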
hgDAF12 agonist – activates the H. glycines DAF-12 receptor ligand-binding domain. HEK293 GAL4-hgDAF12 UAS-luciferase reporter, agonist luminescence; normalized to butyrate control. activation, % at 6.8 µM. 370,000 tested, 1.8% active;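 active means activation above a cutoff set at the mean of all screened compounds plus 3 SD, cut at about 10% in these data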;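 further: 0% = DMSO wells and 100% = sodium butyrate wells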
ssDAF12 agonist – S. stercoralis DAF-12 activation, primary screen; HEK293 ssDAF-12/GRIP1 lit1-tk-luc reporter, luminescence; % of 3 µM dafachronic acid response; activation, % at 6.8 µM; 370,000 tested, 1% active;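 active means activation above the mean over all tested compounds plus 3 SD, cut at about 0.9% in these data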;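 further: 0% = DMSO-only wells and 100% = 3 µM delta7-dafachronic acid wells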
SMARCA2 act – increases SMARCA2 function in MMTV reporter cells | MG213 cells, MMTV-luciferase reporter, dexamethasone, overnight | activation, % at 9.1 µM | 370,000 tested, 1% active | AID 652017; in the data active means activation above about 7.8%;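 further: 0% = vehicle wells and 100% = reference activator wells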
DAX1 StAR inh – inhibitors of DAX1 repression of SF-1 activated StAR promoter | HEK293T StAR-luciferase reporter, SF-1/DAX-1 repression relief | inhibition, % at 6.8 µM | 370,000 tested, 1.1% active;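 active means inhibition above the mean over all tested compounds plus 3 SD, cut at about 3.6% in these data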;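 further: 0% = DAX-1 cells with DMSO and 100% = cells lacking DAX-1 with DMSO; higher inhibition means more luminescence from relief of DAX-1 repression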
DAX1 conf – confirmation of human DAX1 (NR0B1) inhibitors | shares compounds with DAX1 StAR inh | AID 652134 | 2,400 tested, 87% active | inhibition, % at 6.8 µM | HEK293T StAR-promoter luciferase reporter, SF-1/DAX-1 repression;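 active means inhibition above the average of every tested compound plus 3 SD, cut at about 3.8% in these data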;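 further: 0% = DAX-1 cells with DMSO and 100% = no DAX-1 control cells with DMSO; active compounds raise luminescence by relieving repression of the StAR reporter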
Target sequence (P51843 whole entry, looked up): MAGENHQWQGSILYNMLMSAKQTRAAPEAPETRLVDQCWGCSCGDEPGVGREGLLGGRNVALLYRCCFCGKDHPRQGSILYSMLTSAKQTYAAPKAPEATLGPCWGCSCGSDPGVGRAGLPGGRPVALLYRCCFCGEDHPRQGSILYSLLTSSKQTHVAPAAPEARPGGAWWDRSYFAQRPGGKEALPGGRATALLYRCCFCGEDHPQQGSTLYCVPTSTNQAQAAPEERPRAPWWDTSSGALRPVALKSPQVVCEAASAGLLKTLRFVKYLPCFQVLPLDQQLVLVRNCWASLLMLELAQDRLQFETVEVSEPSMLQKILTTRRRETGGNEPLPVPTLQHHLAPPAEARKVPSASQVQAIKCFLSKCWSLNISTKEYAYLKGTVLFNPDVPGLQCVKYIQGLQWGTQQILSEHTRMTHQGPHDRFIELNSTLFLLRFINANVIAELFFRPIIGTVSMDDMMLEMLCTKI
SF1 AF2mut Luc – nonselective inhibitor or artifact in SF-1 mutant DAX1 counter-screen | inhibition, % at 6.8 µM | HEK293 StAR-luciferase, SF-1 AF2 mutant, luminescence | 2,400 tested, 78% active | shares compounds with DAX1 StAR inh;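 active means inhibition above the mean of all tested compounds plus 3 SD, cut at about 3% in these data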;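 further: 0% = DAX-1 transfected cells with DMSO and 100% = cells without DAX-1 with DMSO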
* hit, by the source's call; / = no result given. Hits are enriched below; roughly 4.2% of the tested compounds scored in any of these assays.

SMILES | hcDAF12 agonist | hgDAF12 agonist | ssDAF12 agonist | SMARCA2 act | DAX1 StAR inh | DAX1 conf | SF1 AF2mut Luc
Cc1nc2ccccn2c1P(=O)(c1ccccc1)c1ccccc1 | -1 | 2 | -2 | / | / | / | /
Cc1nn(-c2ccccc2C(=O)O)c(=O)c2ccccc12 | 0 | -1 | -1 | -4 | 0 | / | /
O=C(C=Cc1cccs1)c1cccs1 | -1 | 5 | 0 | 3 | 0 | / | /
Cc1ccc(C)c(NC(=O)c2cnn3ccccc23)c1 | -1 | 3 | -2 | 1 | -1 | / | /
COc1ccc(CCNS(=O)(=O)c2c(C)n[nH]c2C)cc1 | 3 | -1 | -1 | -3 | 0 | / | /
COc1ccc(NS(=O)(=O)c2cccc(C(=O)NCC3(N4CCCCC4)CCCCC3)c2)cc1 | 1 | 4 | -1 | -2 | 7.8* | 10* | 5.4*
O=C(CSc1nnc(-c2ccc(Br)cc2)o1)Nc1cccc(C(=O)O)c1 | 2 | 10 | 0 | 5 | 5.0* | 6.1* | 5.4*
CCN(C[C@H]1N[C@@](C)(C(=O)OC)[C@H]2C(=O)N(Cc3ccccc3)C(=O)[C@@H]12)C(=O)COC | 1 | 1 | 0 | 1 | 5.9* | 0 | 0
COC(=O)C1CCC(=O)N1C(c1ccc(OC)cc1)c1cc(OC)c(OC)c(OC)c1 (stereo unspecified) | 0 | -5 | -1 | 0 | 6.2* | 20* | -7
Cc1cc(/C=C(\C#N)c2nc3ccccc3[nH]2)c(C)n1C | 2 | 3 | -1 | -1 | 2 | / | /
COC(=O)C[C@@H]1CC[C@@H]2[C@H](COc3ccc(NC(=O)c4ccc5c(c4)OCO5)cc3C(=O)N2C)O1 | -1 | 4 | 0 | -2 | 0 | / | /
Cc1cc(C)nc(/N=C2\NC(=O)CC(C(=O)O)N2c2ccc(Cl)cc2)n1 (stereo unspecified) | 0 | 1 | -1 | -2 | 1 | / | /
CC1=C(C(=O)N2CCCCCC2)CC(CC(=O)NC(c2ccccc2)c2ccccc2)C(=O)N1Cc1ccccc1 (stereo unspecified) | -2 | 0 | -1 | -3 | 0 | / | /
CC(C)(C)c1ccc(S(=O)(=O)NCC(=O)N2CCN(c3ncccn3)CC2)cc1 | -2 | -1 | -1 | 5 | -1 | / | /
CCc1ccc(OCC(=O)NC2CCCCC2)c(Br)c1 | 4 | 9 | 0 | 1 | 6.9* | 6.9* | 4.4*
COC(=O)C1CN(CCO)CCS(=O)(=O)N1Cc1cn(Cc2ccc(C)cc2)nn1 (stereo unspecified) | -1 | 1 | -1 | -2 | -1 | / | /
CCCCCN1CCCCC(NC(=O)c2cc(OC)c(OC)c(OC)c2)C1=O (stereo unspecified) | -1 | 4 | -2 | -2 | 0 | / | /
O=C(NCc1nnc2c(C(F)(F)F)cc(Cl)cn12)c1ccc(Br)o1 | -1 | 3 | -1 | -3 | 0 | / | /
CCc1ccccc1NC(=O)c1cc(C)nn1-c1ccccc1 | -1 | 0 | -1 | -4 | -1 | / | /
Cn1ccc(C(=O)NC(=S)Nc2ccc([N+](=O)[O-])cc2O)n1 | 2 | 5 | 0 | 3 | 8.3* | 10* | 5.8*
Cc1cc(N2CCN(C(=O)OC(C)(C)C)C[C@H]2C)ccc1N1CC[C@@H](O)C1 | 0 | -4 | -1 | 1 | -3 | / | /
O=C(Nc1ccc(-c2nc3ccccc3[nH]2)cc1)C1CCCO1 (stereo unspecified) | 5 | 13* | 0 | 6 | 7.7* | 15* | 8.9*
COc1cc(C(=O)N/N=C(\C)c2ccccn2)cc(OC)c1OC | 1 | -5 | 0 | 0 | 8.3* | -1 | 0
O=C(O)C(=Cc1ccc([N+](=O)[O-])cc1)c1ccccc1 | -1 | 2 | -1 | -1 | 1 | / | /
COc1ccc(-c2cc(-c3ccc(OC)c(OC)c3)n[nH]2)c(O)c1 | 2 | 7 | 0 | 2 | 4 | / | /
SMILES | hcDAF12 agonist | hgDAF12 agonist | ssDAF12 agonist | SMARCA2 act | DAX1 StAR inh | DAX1 conf | SF1 AF2mut Luc
O=C(Nc1ccc2c(c1)nc1n2CCSC1)c1ccccc1 | 2 | 12* | 0 | 4 | 5.9* | 13* | 8.6*
Cc1cccc2nc(COc3ccc4ccccc4c3Br)cn12 | 6.0* | 10 | 0 | 2 | 4.8* | 12* | 7.3*
Cc1ccsc1C(=O)NCCc1c[nH]c2ccccc12 | 1 | 8 | 1 | 3 | 4.6* | 5.9* | 2.9*
CCN(CC)c1ccc(C(=O)NNC(=O)c2cccn2C)cc1 | 2 | 11* | 1 | 5 | 5.1* | 6.1* | 5.5*
CCC(=O)Nc1ccc(NC(=S)NC(=O)c2cc3ccccc3o2)cc1 | 1 | 1 | -1 | 2 | -1 | / | /
O=C(N/N=C/c1cc(Br)c(O)c(Br)c1)c1cc2c(ccc3ccccc32)o1 | -1 | 4 | 0 | -2 | 5.2* | 3 | 1
CC(C)c1ccc(C(=O)N2CCCC(c3cc(C(=O)Nc4ccccc4Cl)no3)C2)cc1 (stereo unspecified) | -2 | 3 | -1 | -3 | 0 | / | /
Cc1ccccc1-c1nnc2n1N=C(c1ccc(O)c(O)c1)CS2 | -3 | -7 | -2 | -2 | 5.2* | 21* | -7
COc1ccc(OC)c(S(=O)(=O)N2CCCC(c3noc(-c4ccc(C)cc4)n3)C2)c1 (stereo unspecified) | -2 | 0 | -2 | -2 | -1 | / | /
N/C(=N\OC(=O)c1ccoc1)c1ccc(Br)cc1 | 3 | 8 | 0 | 7.8* | 9.5* | 11* | 6.9*
COc1ccc2oc(C(=O)NCCc3ccccc3)c(C)c2c1 | 3 | 3 | -1 | -1 | 5.2* | 7.1* | 0
Cc1ccc(OCc2csc(N)n2)cc1 | 1 | 7 | -1 | 1 | 5.1* | 3 | 2
CCCc1ccc2oc(C(=O)NCc3nnc(C)o3)c(C)c2c1 | 6.2* | 12* | 0 | 6 | 5.1* | 7.3* | 5.1*
Cc1nc2ccc(NC(=O)c3cccs3)cc2s1 | 3 | 8 | 0 | 8 | 7.4* | 9.3* | 4.7*
Cc1ccc(OCc2cc(C(=O)N(CCO)Cc3cccs3)no2)cc1C | 5 | 7 | 0 | 3 | 5.1* | 6.1* | 3.7*
c1ccc(-c2ccc(CNc3nc(-c4ccccn4)nnc3-c3ccccc3)cc2)cc1 | -5 | -11 | -2 | / | / | / | /
COc1ccccc1OCCC(=O)N1CCN(c2ccccc2OC)CC1 | 2 | 1 | -2 | -3 | 0 | / | /
CCc1noc(C)c1C(=O)N(CC)CC(=O)NCc1ccc(F)cc1 | 1 | 1 | -1 | -1 | -1 | / | /
